Reference: PubChem BioAssay AID1159580 (chemical genetic matrix, 2015)
Several values for one entry are separate records, joined by “and”; a condition that tells them apart may be missing. Equal entries are not always repeated. Out of some 5,500 compounds screened, about 2,000 (36%) were called active. Roughly 18% stayed inconclusive and do not appear here. Rule as the data show it: active = normalized growth mostly below about 0.91 (no sharp cut-off); inconclusive = no clear call, values can overlap the other calls; inactive = mostly above about 0.92. The list shows a part of the results.

Experiment: chemical genetic growth profiling, strain panel (AID 1159580);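 also: tested at 20 µM; growth read once vehicle control cultures reached saturation at 30 °C; 1 = growth at the plate median or of vehicle wells; lower values mean less growth of the strain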
Details: S. cerevisiae deletion strains, growth OD

Measured: normalized growth

Nc1c(Br)cc(Br)cc1CNC1CCC(O)CC1 (centres undefined)
inactive: locus YAL021C, strain ccr4, active compounds read low 1.01 | locus YAL026C, strain drs2, active compounds read low 0.968 | locus YAL030W, strain snc1, active compounds read low 1.01 | locus YBL061C, strain skt5, active compounds read low 1.02 | locus YBR009C, strain hhf1, active compounds read low 1.03 | locus YBR021W, strain FUR4, active compounds read low 0.996 | locus YBR023C, strain chs3, active compounds read low 1.01 | locus YBR171W, strain sec66, active compounds read low 1.02 | locus YBR229C, strain ROT2, active compounds read low 1.01 | locus YBR231C, strain swc5, active compounds read low 1.01 | locus YBR279W, strain paf1, active compounds read low 1.01 | locus YCL011C, strain gbp2, active compounds read low 1.02 | locus YCL016C, strain dcc1, active compounds read low 1.01 | locus YCL029C, strain bik1, active compounds read low 1 | locus YCL061C, strain MRC1, active compounds read low 1.02 | locus YCL069W, strain vba3, active compounds read low 1.02 | locus YCR088W, strain abp1, active compounds read low 1.02 | locus YDL005C, strain med2, active compounds read low 1.02 | locus YDL035C, strain GPR1, active compounds read low 1.01 | locus YDL040C, strain nat1, active compounds read low 0.992 | locus YDL074C, strain BRE1, active compounds read low 1.01 | locus YDL101C, strain DUN1, active compounds read low 1.02 | locus YDL134C, strain PPH21, active compounds read low 1.01 | locus YDL185W, strain tfp1, active compounds read low 0.996 | locus YDL192W, strain arf1, active compounds read low 0.995 | locus YDR001C, strain nth1, active compounds read low 1.01 | locus YDR069C, strain doa4, active compounds read low 0.985 | locus YDR101C, strain arx1, active compounds read low 0.985 | locus YDR137W, strain rgp1, active compounds read low 0.949 | locus YDR150W, strain NUM1, active compounds read low 1 | locus YDR159W, strain sac3, active compounds read low 0.997 | locus YDR162C, strain NBP2, active compounds read low 1.01 | locus YDR195W, strain ref2 1 | locus YDR297W, strain sur2, active compounds read low 0.982 | locus YDR318W, strain mcm21, active compounds read low 1 | locus YDR334W, strain swr1, active compounds read low 1.02 | locus YDR335W, strain msn5, active compounds read low 0.992 | locus YDR388W, active compounds read low 1.01 | locus YDR392W, strain spt3, active compounds read low 0.966 | locus YDR502C, strain sam2, active compounds read low 0.991 | locus YEL003W, strain gim4, active compounds read low 1.01 | locus YEL037C, strain rad23, active compounds read low 1.02 | locus YEL061C, strain CIN8 (second series), active compounds read low 1.02 | locus YEL061C, strain CIN8, active compounds read low 1.01 | locus YER015W, strain faa2, active compounds read low 1.02 | locus YER016W, strain bim1, active compounds read low 1 | locus YER110C, active compounds read low 1 | locus YER111C, strain swi4, active compounds read low 1.02 | locus YER155C, strain BEM2 (second series), active compounds read low 0.992 | locus YER155C, strain BEM2, active compounds read low 1.01 | locus YER167W, strain BCK2, active compounds read low 1.02 | locus YFR010W, strain ubp6, active compounds read low 1.03 | locus YGL078C, strain dbp3, active compounds read low 0.98 | locus YGL086W, strain mad1, active compounds read low 0.996 | locus YGL167C, strain pmr1, active compounds read low 1 | locus YGL173C, strain kem1, active compounds read low 1.03 | locus YGL227W, strain vid30, active compounds read low 1.01 | locus YGL240W, strain doc1, active compounds read low 0.981 | locus YGL248W, strain PDE1, active compounds read low 0.997 | locus YGL253W, strain hxk2, active compounds read low 1.01 | locus YGR078C, strain PAC10, active compounds read low 0.994 | locus YGR135W, strain pre9, active compounds read low 0.984 | locus YGR252W, strain gcn5, active compounds read low 0.955 | locus YHR013C, strain ard1, active compounds read low 1.02 | locus YHR027C, strain rpn1, active compounds read low 1 | locus YHR030C, strain SLT2, active compounds read low 1 and 1.04 | locus YHR079C, strain IRE1 (second series), active compounds read low 1.01 | locus YHR079C, strain IRE1, active compounds read low 1.03 | locus YHR094C, strain hxt1, active compounds read low 0.998 | locus YHR129C, strain ARP1, active compounds read low 1.01 | locus YHR142W, strain chs7, active compounds read low 1.02 | locus YHR200W, strain rpn10, active compounds read low 0.999 | locus YIL066C, strain RNR3, active compounds read low 1 | locus YIL073C, strain SPO22, active compounds read low 1.04 | locus YIL125W, strain kgd1, active compounds read low 0.999 | locus YIR030C, strain dcg1, active compounds read low 0.997 | locus YJL092W, strain hpr5, active compounds read low 1.02 | locus YJL095W, strain BCK1 (second series), active compounds read low 0.98 | locus YJL095W, strain BCK1, active compounds read low 0.973 and 1.04 | locus YJL115W, strain asf1, active compounds read low 1.02 | locus YJL129C, strain trk1, active compounds read low 1.02 | locus YJL134W, strain LCB3, active compounds read low 1.01 | locus YJL154C, strain vps35, active compounds read low 1.02 | locus YJL164C, strain tpk1, active compounds read low 1.01 | locus YJL166W, strain qcr8, active compounds read low 1.02 | locus YJL168C, strain set2, active compounds read low 1 | locus YJL187C, strain SWE1 (second series), active compounds read low 0.993 | locus YJL187C, strain SWE1, active compounds read low 0.988 | locus YJR043C, strain POL32, active compounds read low 1.02
